Measured values as given in PubChem BioAssay (NCI).
About 83,000 compounds went through this panel and 20% of them were active in at least one assay; those are over-represented in the sample as a whole.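 Compound tested at a single concentration for 48 hours in 96-well plates; a percent growth value below 10 was scored as active.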 Unmarked numbers belong to inactive results. The source made the active and inactive calls.

Legend:
Experiment in all cases: NCI-60 one-dose screen, 48 h (100 = growth as untreated, 0 = no growth, -100 = all killed)
Settings in all cases: 10 µM unless noted
NCI-H23 lung = tested on: NCI-H23 lung
NCI-H226 lung = tested on: NCI-H226 lung
NCI-H322M lung = tested on: NCI-H322M lung
HOP-62 NSCLC = tested on: HOP-62 NSCLC
NCI-H460 lung = tested on: NCI-H460 lung
HOP-92 NSCLC = tested on: HOP-92 NSCLC
NCI-H522 lung = tested on: NCI-H522 lung
A549/ATCC NSCLC = tested on: A549/ATCC NSCLC
786-0 renal = tested on: 786-0 renal
COLO 205 colon = tested on: COLO 205 colon
DU-145 prostate = tested on: DU-145 prostate
K-562 leukemia = tested on: K-562 leukemia
MALME-3M melanoma = tested on: MALME-3M melanoma
MDA-MB-231 breast = tested on: MDA-MB-231 breast
RXF 393 renal = tested on: RXF 393 renal
SF-268 CNS = tested on: SF-268 CNS
SF-295 CNS = tested on: SF-295 CNS
SF-539 CNS = tested on: SF-539 CNS
UACC-257 melanoma = tested on: UACC-257 melanoma
M14 melanoma = tested on: M14 melanoma

| SMILES | growth (NCI-H23 lung) | growth (NCI-H226 lung) | growth (NCI-H322M lung) | growth (HOP-62 NSCLC) | growth (NCI-H460 lung) | growth (HOP-92 NSCLC) | growth (NCI-H522 lung) | growth (A549/ATCC NSCLC) | growth (786-0 renal) | growth (COLO 205 colon) | growth (DU-145 prostate) | growth (K-562 leukemia) | growth (MALME-3M melanoma) | growth (MDA-MB-231 breast) | growth (RXF 393 renal) | growth (SF-268 CNS) | growth (SF-295 CNS) | growth (SF-539 CNS) | growth (UACC-257 melanoma) | growth (M14 melanoma) |
| --- | --- | --- | --- | --- | --- | --- | --- | --- | --- | --- | --- | --- | --- | --- | --- | --- | --- | --- | --- | --- |
| O=C(NCc1ccc(Cn2c(=O)sn(-c3ccccc3)c2=O)cc1)OCc1ccc2c(Br)cc(Br)c(O)c2n1 | -47.2% (active) | -25.8% (active) | 43.1% | -48.4% (active) | -21% (active) | -58.7% (active) | -47.1% (active) | -52.3% (active) | -78.7% (active) | -75.6% (active) | -89.6% (active) | 5.05% (active) | -76.7% (active) | -53.4% (active) | -90.9% (active) | -59.9% (active) | 9.81% (active) | -93.6% (active) | -17.2% (active) | -62.6% (active) |
| CC(C)=CC/C=C(/C)[C@H]1CC[C@]2(C)[C@@H]1CC[C@@H]1[C@@]3(C)CCCNC(C)(C)[C@@H]3CC[C@]12C | -61.7% [100 µM] (active) | -49.5% [100 µM] (active) | -99.4% [100 µM] (active) | -48.3% [100 µM] (active) | -74.2% [100 µM] (active) | -56.6% [100 µM] (active) | -59.3% [100 µM] (active) | -51.8% [100 µM] (active) | -56.2% [100 µM] (active) | -62.4% [100 µM] (active) | -78.7% [100 µM] (active) | -19.2% [100 µM] (active) | -78.9% [100 µM] (active) | -74.7% [100 µM] (active) | -70.1% [100 µM] (active) | -48% [100 µM] (active) | -77.8% [100 µM] (active) | -86% [100 µM] (active) | -72.3% [100 µM] (active) | -58.6% [100 µM] (active) |
| COc1cc(-c2cc(-c3ccc(Nc4ncnc5cc(Cl)ccc45)cc3)nc(N3CCCCC3)n2)cc(OC)c1OC | 102% | 99.3% | 95.5% | 84.7% | 94.7% | 92% | 75.3% | 84.7% | 98.9% | 110% | 102% | 92.3% | 95.1% | 92% | 106% | 88.4% | 104% | 93.6% | 111% | 106% |
| CCOC(=O)c1nn(C2CCCCO2)c2ccc(NS(=O)(=O)c3ccc(C)cc3)cc12 (stereo not given) | 100% | 102% | 104% | 101% | 99.4% | 96.4% | 98% | 95.1% | 94.4% | 121% | 106% | 82.8% | 102% | 94.2% | 119% | 96.2% | 99.7% | 105% | 97% | 101% |
| CC1(C)CC[C@]2(C(N)=O)CC[C@]3(C)C(=CC[C@@H]4[C@@]5(C)C/C(=C/c6cccnc6)C(=O)C(C)(C)[C@@H]5CC[C@]43C)[C@@H]2C1 | -2.72% [100 µM] (active) | -36.8% [100 µM] (active) | -57.3% [100 µM] (active) | -55.5% [100 µM] (active) | -51.8% [100 µM] (active) | -50.7% [100 µM] (active) | -59.7% [100 µM] (active) | -35.9% [100 µM] (active) | -38.4% [100 µM] (active) | -57.6% [100 µM] (active) | -18% [100 µM] (active) | 4.29% [100 µM] (active) | -75.9% [100 µM] (active) | -45.2% [100 µM] (active) | -63% [100 µM] (active) | -5.09% [100 µM] (active) | -53.9% [100 µM] (active) | -61.5% [100 µM] (active) | -54.7% [100 µM] (active) | -11.2% [100 µM] (active) |
| Brc1ccc(-c2nnc3c4[nH]ccc4ncn23)cc1 | 88.3% | 96.7% | 91% | 92.6% | 90.1% | 69.6% | 80.9% | 91.8% | 94% | 109% | 101% | 79.9% | 101% | 44.4% | 107% | 92.4% | 96.1% | 102% | 109% | 102% |
| COc1cc2c(=O)[nH]c3cc([N+](=O)[O-])ccc3c2cc1[N+](=O)[O-] | 55.4% | 45% | 60.8% | 85.5% | 14% | 45.9% | 28.7% | 40.5% | 70.1% | 56.6% | 73.4% | 49.2% | 50.3% | 56% | 72.2% | 63.7% | 47.9% | 45% | 41.7% | 76.4% |
| COc1cccc(-c2[nH]c(=S)ncc2C(=O)c2ccccc2)c1 | 97% | 102% | 99.9% | 78.8% | 91.9% | 102% | 70.9% | 88.4% | 100% | 84.7% | 98.4% | 35% | 71% | 99.3% | 90.6% | 90% | 68.6% | 84.9% | 97.3% | 61.9% |
| COC(=O)C(=Cc1ccccc1[N+](=O)[O-])C(=O)OC | 38.8% | 97.6% | 54.9% | 104% | 41.2% | 16.5% | -3.3% (active) | 44.2% | 41.3% | 38% | -45.6% (active) | -12% (active) | 25.2% | 48% | -29.1% (active) | 0.377% (active) | 97.1% | 58.1% | 57.1% | 32% |
| Cn1cc(-c2noc(-c3cn(C)c4ncccc34)n2)c2cc(Cl)ccc21 | 91.5% | 115% | 91.2% | 93.2% | 88% | 135% | 7.71% (active) | 79.7% | 95.4% | 91.9% | 103% | 87.4% | 90.7% | 70.4% | 121% | 82.9% | 99.2% | 56.6% | 103% | 91.6% |
| CC(=O)CC(=O)SC1=NCCS1 | 108% | 112% | 113% | 123% | 106% | 101% | 95.8% | 87.6% | 109% | 109% | 121% | 104% | 140% | 112% | 122% | 102% | 109% | 102% | 98.8% | 113% |
| CCOC(=O)C(C(C)=O)c1nc2sc3cc(Cl)c(Cl)cc3n2c(=O)c1C#N (stereo not given) | 94.7% | 95.3% | 114% | 109% | 92.7% | 76.8% | 62.9% | 108% | 114% | 108% | 109% | 92% | 95.5% | 87.2% | 179% | 103% | 103% | 86.2% | 118% | 104% |
| Nc1cccc2c1C(=O)c1cccc(NC(=O)c3ccccc3)c1C2=O | 29.9% | 52.2% | -7.76% (active) | 38.7% | 7.2% (active) | 53.2% | -28.5% (active) | 28.6% | 37.5% | -11.5% (active) | 6.99% (active) | 13.3% | -17% (active) | 38.4% | -10.7% (active) | 51.5% | -30.3% (active) | -2.57% (active) | 56.2% | 14.2% |
| Cc1ccc(S(=O)(=O)Nc2ccccc2)cc1N | 90.8% | 95.6% | 97% | 86.2% | 99.5% | 75.2% | 23.5% | 81.3% | 99.8% | 119% | 108% | 78.3% | 133% | 83.9% | 94.5% | 94.8% | 119% | 106% | 92.3% | 96.2% |
